Screens from PubChem BioAssay.
rCAG binder: binds r(CAG) RNA repeats; r(CAG) RNA repeat, TO-PRO-1 dye displacement fluorescence; inhibition, % at 3 µM; 1.3% of 370,000 active;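 active = inhibition above the plate cutoff, the mean of all test compounds on that plate plus 3 SD, cut at about 35% in these data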;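 also: 0% = DMSO alone and 100% = 100 µM mitoxantrone as full dye displacement; higher means more dye released from RNA so lower well fluorescence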
NOD2-RIPK2 inh: inhibitors of human NOD2-RIPK2 interaction; O43353; CHO BLA complementation NOD2-RIPK2, CCF4 ratio; inhibition, % at 4.98 µM; 0.38% of 360,000 active; in the data active = inhibition above about 21%;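 also: 0% = vehicle only and 100% = reference blocker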
ABHD5 PLIN5 PPI: inhibitors of human ABHD5-perilipin-5 interaction. Q00G26+Q8WTS1. Split G. princeps luciferase complementation, luminescence, 4 h. inhibition, % at 4 µM. 0.78% of 360,000 active;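 active = inhibition above the mean inhibition across every tested compound plus 3 SD, cut at about 22% in these data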;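 also: 0% = DMSO only wells and the 100% control is not disclosed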
Target sequence (Q00G26 whole entry, looked up): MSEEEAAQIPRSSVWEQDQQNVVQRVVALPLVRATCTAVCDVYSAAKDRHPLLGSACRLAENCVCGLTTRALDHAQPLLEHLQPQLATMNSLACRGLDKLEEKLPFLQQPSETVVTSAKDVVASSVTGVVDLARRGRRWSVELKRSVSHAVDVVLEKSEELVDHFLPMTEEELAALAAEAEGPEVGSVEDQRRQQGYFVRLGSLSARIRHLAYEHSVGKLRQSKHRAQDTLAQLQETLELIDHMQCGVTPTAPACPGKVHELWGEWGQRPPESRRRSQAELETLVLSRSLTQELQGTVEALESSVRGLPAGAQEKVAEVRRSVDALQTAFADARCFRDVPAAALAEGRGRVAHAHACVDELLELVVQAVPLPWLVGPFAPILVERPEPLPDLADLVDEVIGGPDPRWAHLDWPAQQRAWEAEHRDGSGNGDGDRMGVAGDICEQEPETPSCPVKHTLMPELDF
Target sequence (Q8WTS1 whole entry, looked up): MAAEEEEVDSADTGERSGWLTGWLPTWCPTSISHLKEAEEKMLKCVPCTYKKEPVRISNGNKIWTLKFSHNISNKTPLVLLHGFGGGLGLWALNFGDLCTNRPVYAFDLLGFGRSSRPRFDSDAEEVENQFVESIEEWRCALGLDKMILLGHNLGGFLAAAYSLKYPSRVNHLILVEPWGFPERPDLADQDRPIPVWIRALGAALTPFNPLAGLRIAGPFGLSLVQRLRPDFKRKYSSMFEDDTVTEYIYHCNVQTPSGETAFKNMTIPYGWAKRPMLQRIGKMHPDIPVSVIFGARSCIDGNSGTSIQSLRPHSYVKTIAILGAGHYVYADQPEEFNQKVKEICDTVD
TLR4-MyD88 BLA: inhibitors of human TLR4-MyD88 binding; inhibition, % at 8.4 µM; HeLa CL3-4 TLR4/MyD88 BLA complementation, FRET ratio; 0.18% of 200,000 active; in the data active = inhibition above about 25%;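 also: 0% = vehicle and 100% = reference inhibitor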
TLR9-MyD88 block: TLR9-MyD88 interaction inhibition | CHO BLA complementation TLR9-MyD88, CCF4 FRET ratio | inhibition, % at 4.98 µM | 0.21% of 340,000 active | AID 504734;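 active = inhibition above the mean over all tested compounds plus 3 SD, cut at about 21% in these data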;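 also: 0% = DMSO only wells and 100% = clavulanate BLA inhibitor control wells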
PRMT1 inh: PRMT1 (human) inhibition, primary screen; 1.3% of 370,000 active; recombinant PRMT1, activity-based probe fluorescence polarization; Q99873; AID 652257; inhibition, % at 2.79 µM;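 active = inhibition above about 21% made by adding two undisclosed values, limit read from the data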
PRMT1 inh conf: PRMT1 (human) inhibition, FP confirmation; AID 687036; inhibition, % at 2.79 µM; recombinant His-PRMT1, activity-based probe fluorescence polarization; 42% of 3,300 active; shares compounds with PRMT1 inh;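 active = mean inhibition across replicates above the hit cutoff derived for the earlier primary screen, cut at about 22% in these data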
An asterisk follows results filed as active; · = not tested or not shown. The list is not random: actives were taken first. Their share in the collection is about 3.3%.

SMILES	rCAG binder	NOD2-RIPK2 inh	ABHD5 PLIN5 PPI	TLR4-MyD88 BLA	TLR9-MyD88 block	PRMT1 inh	PRMT1 inh conf
O=C(c1ccc(C(F)(F)F)cc1)C1CCCN(C(=O)CN2C(=O)CSC2=O)C1 (stereo not given)	-4	-11	-2	-10	-10	-3	·
CC(CCc1ccccc1)NC(=O)COC(=O)C12CC3CC(CC(Br)(C3)C1)C2 (stereo not given)	-5	6	-9	-7	-11	2	·
CC1(C)SCC(C(=O)O)N1C=O (stereo not given)	0	9	-10	8	3	26*	2
O=C(NC1C2CCCC1CN(C1CC1)C2)c1ccc(Cl)cc1 (stereo not given)	-1	3	6	·	1	0	·
Cc1nc2ccc(NC3=NCCCCC3)cc2s1	1	4	-8	-4	-3	61*	37*
Cc1ccc(C2=NN=C(NC(=O)C(F)(F)F)SC2)cc1	4	-10	-21	8	8	58*	61*
C/C(=N/Nc1ccnc2cc(Cl)ccc12)c1ccc(O)cc1	12	-1	-4	·	2	37*	1
O=C(NCc1ccccc1Cl)c1cc(C(=O)C2CC2)c[nH]1	-6	-17	-3	·	-2	2	·
Cc1cccc(C)c1N/C=C/c1onc(C)c1[N+](=O)[O-]	1	-18	5	6	-7	0	·
O=C(O)c1ccc([N+](=O)[O-])cc1	1	4	-1	·	4	-1	·
Oc1ccc2c(c1)OCC1(O)Cc3cc(O)c(O)cc3C21 (stereo not given)	-231	8	9	·	0	125*	119*
CCN1C=C(C(C)=O)C(=O)CC1	2	1	-3	·	-2	0	·
O=C1CC(N2CCC(c3nc4ccccc4[nH]3)CC2)C(=O)N1Cc1ccccc1 (stereo not given)	-2	-1	-1	-3	0	33*	4
Fc1cccc(Cl)c1CSc1nnc2ccccn12	-2	-2	1	-8	-2	-2	·
Cc1ccc(NC(=O)CCCSc2ccccc2)cc1S(=O)(=O)N1CCOCC1	-2	0	4	-7	0	-2	·
CCOC(=S)SCC(=O)Nc1nc(C)c(C)s1	1	-18	0	·	3	50*	39*
Brc1ccc(C2=CSC3=NCCN23)cc1	5	-11	-8	-14	11	30*	12
Nc1nc(-c2cccs2)c(-c2cccs2)s1	4	-4	-12	·	-3	-2	·
NC(=O)C1(N2CCCCC2)CCN(C2CC(=O)N(CCc3ccccc3)C2=O)CC1 (stereo not given)	-5	-10	-8	-5	-3	44*	-4
COc1c(O)cccc1[C@H](O)C1CCN(CCc2ccc(F)cc2)CC1	-40	-3	2	·	-5	29*	2
COCc1cc(CNC(=O)C2CCC(=O)N(Cc3cccc(OC)c3)C2)[nH]n1 (stereo not given)	0	-11	-1	·	0	1	·
Fc1ccc(-c2nc3c4ccccc4ccn3c2Cc2ccsc2)cc1	7	4	-16	·	·	0	·
CCCCCCN1C=CC=C/C1=C\C=C(C#N)C#N	-5	-4	4	·	·	-1	·
Cc1ccc2c(c1)Sc1c(ccc3ccccc13)N2	18	11	-4	·	8	26*	3
O=C(Nc1ccc2ccccc2c1)N1CCCN(CCOc2ccccc2)CC1	-3	-3	5	·	5	4	·
SMILES	rCAG binder	NOD2-RIPK2 inh	ABHD5 PLIN5 PPI	TLR4-MyD88 BLA	TLR9-MyD88 block	PRMT1 inh	PRMT1 inh conf
O=C(NCc1cccs1)[C@@H]1CSC2c3ccccc3C(=O)N21 (stereo not given in full)	7	5	-17	-7	-13	26*	34*
CCCN(CC(=O)Nc1ccc(C(N)=O)cc1)CC(=O)Nc1ccc(F)c(F)c1F	-2	-15	3	·	-5	-1	·
Cc1ccnc(NS(=O)(=O)c2ccc(NC(=O)CC(C)c3ccccc3)cc2)n1 (stereo not given)	9	-3	-10	·	-7	-1	·
Nc1c(C(=O)Nc2ccccc2)sc2nc(-c3ccco3)ccc12	35*	2	9	0	16	52*	40*
Cc1nc2sc(C(c3ccco3)N3CC(C)OC(C)C3)c(O)n2n1 (stereo not given)	6	-7	7	1	3	29*	5
COc1cccc2sc(NN)nc12	25	-4	-8	-5	0	17	·
Cc1ccc(NC(=O)C2=NNC(=O)CC2)cc1S(=O)(=O)Nc1ccc(SC(F)F)cc1	27	-2	-18	·	-1	27*	20
CC1=C(C(=O)N2CCCCCC2)CC(CC(=O)NCCN2CCOCC2)C(=O)N1Cc1ccc(C(C)(C)C)cc1 (stereo not given)	-1	-7	4	·	·	-2	·
C[C@H]1COc2cc(Br)ccc2S(=O)(=O)N1Cc1cn(Cc2ccc(C(F)(F)F)cc2)nn1	2	·	·	·	·	1	·
CC(C)N1CCc2c(sc(NC(=O)C(F)F)c2-c2nc3ccccc3s2)C1	·	·	·	·	·	29*	5
CCOC(=O)c1c(C)nc(C)c(C(=O)OCC)c1-c1ccccc1	·	6	2	-10	-12	·	·
COc1cc(CC(=O)N2CCN(C(=O)C3CCCO3)CC2)cc(OC)c1OC (stereo not given)	0	-7	5	·	-9	3	·
CC(C)C(=O)Nc1nnc(CSCc2ccccc2F)s1	-9	7	-7	6	-3	3	·
CCCC(=O)N(c1ccc2oc(=O)sc2c1)S(=O)(=O)c1cccs1	28	3	17	2	-4	85*	37*
COc1ccc(-n2c(=O)c3ccccc3n(Cc3ccccc3F)c2=O)cc1OC	-2	-6	8	0	3	-5	·
COc1cccc(NC(=O)[C@H](C)NC(=O)C2CCN(S(=O)(=O)c3ccc(C)cc3)CC2)c1	-3	-7	-5	·	-4	3	·
c1cn2c(NC3CCCC3)c(-c3ccc(N4CCOCC4)cc3)nc2cn1	4	7	0	·	9	-2	·
COc1ccc2nc(NC(=O)CSc3nc(C)cc(=O)[nH]3)sc2c1	12	-9	-3	5	-11	1	·
CCc1noc(C)c1C(=O)OC(C)C(=O)Nc1cc([N+](=O)[O-])ccc1OC (stereo not given)	-1	-2	2	·	5	98*	-2
COc1ccc(C(C#N)=C2C=CC(=NO)C=C2)cc1	7	9	-14	·	11	28*	6
COc1ccc(C2C3=C(N=C4SCC(=O)N42)c2ccccc2CC3)cc1OC (stereo not given)	18	-1	-18	-11	4	54*	19
